An excerpt weighted towards active compounds, which were near 2.6% of everything screened.
PAFAH1B2 FP inh: blocks human PAF acetylhydrolase 1b catalytic subunit 2 | inhibition, % at 3.39 µM | P68402 | AID 492953 | recombinant PAFAH1B2, FP-rhodamine activity probe, fluorescence polarization | hit rate 1.2% among 340,000;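 active means inhibition above the mean of all tested compounds plus 3 SD, cut at about 24% in these data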;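 further: 0% = enzyme with DMSO and 100% = wells lacking PAFAH1B2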
Target sequence (P68402 whole entry, looked up): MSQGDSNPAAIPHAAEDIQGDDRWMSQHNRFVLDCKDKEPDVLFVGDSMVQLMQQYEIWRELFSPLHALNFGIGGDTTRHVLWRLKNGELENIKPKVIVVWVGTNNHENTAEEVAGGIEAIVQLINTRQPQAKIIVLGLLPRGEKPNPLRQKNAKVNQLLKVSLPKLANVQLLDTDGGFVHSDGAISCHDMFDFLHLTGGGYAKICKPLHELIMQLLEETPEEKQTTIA
PAFAH1B3 inh: inhibitors of human PAFAH1B3 | Q15102 | recombinant PAFAH1B3, FP-rhodamine probe, fluorescence polarization | inhibition, % at 3.39 µM | hit rate 0.28% among 340,000 | AID 492972;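 active means inhibition above the screen-wide average of all tested compounds plus 3 SD, cut at about 25% in these data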;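 further: 0% = enzyme with DMSO only and 100% = wells lacking PAFAH1B3 protein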
pPAFAH inh: inhibitors of human plasma PAF acetylhydrolase (pPAFAH) | hit rate 1.5% among 330,000 | recombinant pPAFAH, FP-rhodamine probe fluorescence polarization | inhibition, % at 3.39 µM | Q13093 | AID 463082;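 active means inhibition above the mean inhibition across the screen plus 3 SD, cut at about 25% in these data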;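 further: inhibitors block binding of the rhodamine activity-based probe so polarization drops; 0% = enzyme with DMSO and 100% = wells lacking pPAFAH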
Target sequence (Q13093 whole entry, looked up): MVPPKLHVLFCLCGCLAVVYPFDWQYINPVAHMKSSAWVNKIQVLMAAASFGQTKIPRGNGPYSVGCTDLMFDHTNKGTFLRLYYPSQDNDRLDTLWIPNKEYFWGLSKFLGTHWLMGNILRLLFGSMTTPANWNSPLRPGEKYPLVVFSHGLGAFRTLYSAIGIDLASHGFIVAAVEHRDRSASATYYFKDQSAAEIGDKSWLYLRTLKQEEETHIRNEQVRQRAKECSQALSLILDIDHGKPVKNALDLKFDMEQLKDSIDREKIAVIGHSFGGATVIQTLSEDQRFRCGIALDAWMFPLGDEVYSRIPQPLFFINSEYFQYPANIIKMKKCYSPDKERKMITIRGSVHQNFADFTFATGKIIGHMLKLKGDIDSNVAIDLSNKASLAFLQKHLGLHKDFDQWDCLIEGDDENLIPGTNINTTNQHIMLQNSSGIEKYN
PAFAH2 FP inh: PAFAH2 (human) inhibition. AID 492956. hit rate 0.99% among 340,000. inhibition, % at 3.39 µM. Q99487. recombinant PAFAH2, FP-rhodamine activity probe, fluorescence polarization;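 active means inhibition above the mean over all tested compounds plus 3 SD, cut at about 30% in these data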;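 further: inhibitors block probe labeling of enzyme so polarization drops; 0% = enzyme with DMSO and 100% = wells lacking PAFAH2 protein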
PKA-R2B activ: PKA-R2B complex activation | P22694+P31323 | PKA-R2B holoenzyme dissociation, Cy5-IP20 fluorescence polarization; R2B truncated from residue 108, S112A mutant; 0% DMSO only, 100% 113 µM cGMP | activation, % at 11.4 µM | hit rate 0.079% among 340,000 | AID 504700;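 active means activation above a cutoff set at the mean over all compounds plus 3 SD, cut at about 18% in these data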;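 further: higher means more holoenzyme dissociation and a rise in polarization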
PKA-R1A act: activators of PKA-R1A complex. P00514+P68181. PKA-R1A dissociation, Cy5-IP20 fluorescence polarization; scaled: DMSO 0%, 113 µM cGMP 100%. activation, % at 11.4 µM. hit rate 0.083% among 340,000. AID 504707;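 active means percent activation above the mean of all tested compounds plus 3 SD, cut at about 19% in these data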;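 further: higher means more PKAc released from R1A so a rise in polarization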
An asterisk follows results filed as active; nt = no result given.

SMILES	PAFAH1B2 FP inh	PAFAH1B3 inh	pPAFAH inh	PAFAH2 FP inh	PKA-R2B activ	PKA-R1A act
N#CC1=C(S)N(c2ccccc2)C(c2ccc(-c3cc(Cl)ccc3Cl)o2)NC1=O (stereo not drawn)	7.5	5.0	35.5*	-2.1	-0.9	-0.3
Cc1ccc(S(=O)(=O)NCC2CCC(C(=O)N3CCN(C)CC3)CC2)cc1 (stereo not drawn)	-0.9	3.6	5.1	6.2	3.6	4.8
CCOc1ccc(NC(=O)CN(C)C(=O)c2cccc(S(=O)(=O)N3CCN(C)CC3)c2)cc1OCC	4.0	8.8	nt	10.7	-0.8	-10.0
CCc1nn2c(=O)cc(COC(=O)c3cc(Cl)c(OC)c(OC)c3)nc2s1	0.7	6.8	3.4	5.7	4.1	-9.6
COc1ccc(NC(=O)COC(=O)c2ccc(N3CCCC3=O)cc2)cc1OC	-0.1	5.4	-3.7	5.9	-10.3	3.4
O=c1[nH]n2c(=O)c3c([nH]c2c1N=Nc1cccc(C(F)(F)F)c1)CCCC3	30.4*	15.5	28.1*	23.7	-2.7	-0.1
N#Cc1c(NC(=O)C2CC=CCC2C(=O)O)sc2c1CCCCCC2 (stereo not drawn)	44.7*	3.9	-2.1	6.1	-8.7	-1.7
O=C(Oc1cccc(Oc2ccccc2)c1)N1CCOCC1	4.9	6.4	25.3*	5.3	-6.8	-3.8
Nc1c(/C=C2/C=CC(=O)C(O)=C2)c(=O)nc2sc(CC(=O)N3CCOCC3)nn12	25.6*	14.7	nt	18.9	1.8	-10.0
CN(C(=O)Cc1c(C(=O)O)n(C)c2ccccc12)c1ccc(Cl)cc1	50.5*	-3.6	2.2	4.3	-4.2	-4.6
CC1SC(=S)N(c2ccc(N(C)C)cc2)C1=O (stereo not drawn)	1.4	10.5	29.3*	-3.5	-3.4	-16.1
COc1cccc(C(=O)N(Cc2ccco2)Cc2cc3cccc(C)c3[nH]c2=O)c1	2.4	8.7	24.9*	-3.5	1.1	-4.2
Nc1c(C(=O)NC2CCCC2)c2nc3ccccc3nc2n1N	2.6	0.3	24.7*	-0.7	-2.8	-5.0
O=C(NCc1ccccc1)C1=C[C@H](c2ccc3c(c2)OCO3)C[C@H](OCc2ccc(CO)cc2)O1	0.4	-3.6	6.0	2.6	-7.1	-3.8
Oc1ccc(/C=N/NC(=S)NCc2ccco2)cc1	4.1	-0.8	5.7	3.1	-3.5	2.6
CCOC(=O)[C@@H]1[C@H]2COc3ccc(Br)cc3[C@@H]2N2C(=O)N(c3ccc(C(F)(F)F)cc3)C(=O)[C@]12C	4.9	0.1	1.3	-6.5	4.8	-5.2
Cc1ccc(N2C(=O)CC(Sc3nc4ccccc4o3)C2=O)cc1Cl (stereo not drawn)	30.0*	2.5	-3.0	-3.4	0.3	-12.4
CCCNC(=O)CCCN1C(=O)c2ccccc2Sc2ncccc21	1.1	11.7	4.3	-12.6	4.8	-10.3
O=c1c2ccccc2[nH]c(=S)n1CCCN1CCN(c2ccccc2F)CC1	4.2	2.6	0.6	-8.7	-7.7	10.2
C#CCN1C(=O)S/C(=C\c2ccc(-c3ccc(C(=O)O)cc3C)o2)C1=O	5.2	2.9	30.7*	6.2	-12.7	1.9
CC(C)(C)OC(=O)NCCCC1=CC2=CC(=O)C(C)(OC(=O)C3CCCC3)C(=O)C2=CO1 (stereo not drawn)	nt	nt	41.3*	nt	nt	nt
COc1ccc(S(=O)(=O)N2CCCC2CNC(=O)C(=O)NCc2ccccn2)cc1 (stereo not drawn)	-9.0	-2.0	0.5	6.1	4.4	0.2
Cc1ccc(S(=O)(=O)Nc2nc3ccccc3nc2NCc2ccco2)cc1	29.5*	25.7*	15.4	33.9*	-12.6	7.5
CC(C)(C)OC(=O)NCCCCC1=CC2=CC(=O)C(C)(OC(=O)c3ccco3)C(=O)C2=CO1 (stereo not drawn)	nt	nt	42.8*	nt	nt	nt
CC(=O)NS(=O)(=O)c1ccc(NS(=O)(=O)c2ccc3ccccc3c2)cc1	28.6*	15.1	-1.1	-5.1	-1.4	2.0
SMILES	PAFAH1B2 FP inh	PAFAH1B3 inh	pPAFAH inh	PAFAH2 FP inh	PKA-R2B activ	PKA-R1A act
Cn1c(=O)c(C#N)c(-c2ccc(F)cc2)c2cc(C(=O)c3cc(Cl)cc(Cl)c3O)cnc21	6.6	7.7	26.2*	13.9	8.1	-7.2
Cc1[nH]nc(-c2ccc(O)cc2O)c1Oc1ccccc1	27.2*	4.8	1.7	0.9	7.6	-5.0
C(=C\c1ccco1)/c1ccc2ccccc2n1	nt	nt	26.0*	nt	nt	nt
Cc1noc(/C=C/c2ccco2)c1S(=O)(=O)N1CCC(C(=O)N2CCc3ccccc3C2)CC1	0.8	2.3	30.0*	-12.2	-8.2	0.0
COc1ccc(CC(=O)Nc2ccc(N3CCOCC3)cc2)cc1OC	1.4	3.6	6.7	-4.1	2.4	-7.4
COc1cc(C#N)ccc1OCC(=O)Nc1cccc(S(=O)(=O)N(C)c2ccccc2)c1	nt	nt	nt	nt	-6.8	-1.6
CC(C)(C)c1ccc(C(=O)N2CCNCC2)cc1	1.2	5.7	27.5*	-2.7	-0.1	0.3
COc1ccc(/C(N)=N/OC(=O)CSc2ccc(C)cc2)cc1OC	63.5*	1.0	4.7	4.6	2.2	-10.2
CC1CCc2cc(F)ccc2N1S(=O)(=O)c1ccc(Cl)nc1 (stereo not drawn)	29.0*	6.5	-3.7	-4.4	-4.7	6.9
CN(Cc1ccccc1)C(=O)COC(=O)c1ccc2c(c1)OCO2	3.9	-6.4	25.5*	15.7	-3.4	-8.8
N#Cc1c(N(CCO)CCO)nc(N)c2c(N)nc3c(c12)CC(=O)N3Cc1cccs1	8.3	12.0	25.7*	11.6	-0.8	-2.4
Cc1ccc(NC(=O)CN(C)C(=O)C(C)N2CCN(Cc3ccccc3C)CC2)cc1 (stereo not drawn)	4.2	-5.5	3.1	6.5	-5.0	-4.2
CC(C)(C)[C@@H]1COC(=O)[C@H](Cc2ccc(F)cc2)C/C=C\C[C@H](CC(=O)N(CCO)Cc2ccccc2)C(=O)N1	29.9*	5.2	3.3	3.4	2.9	1.6
Cc1cccc(C(=O)O/N=C(\N)c2ccccn2)c1	-1.8	0.6	2.6	14.9	2.9	6.0
Nc1ccc(C(=O)N/N=C\c2ccc(OC(=O)c3ccccc3Cl)cc2)cc1	-0.5	7.6	12.4	-8.3	7.6	1.7
Cc1cn([C@H](C(=O)NCCCCCCCCCCC(=O)N2CCNCC2)[C@@H](C)O)nn1	2.4	-0.7	6.4	4.5	-2.9	-8.1
Nc1ccc(O)cc1C(=O)OCC(=O)C12CC3CC(CC(C3)C1)C2	16.3	-6.3	29.1*	86.2*	-5.0	-6.2
CC1CCCC(NC(=O)COc2ncnc3ccccc23)C1C (stereo not drawn)	2.7	9.7	-7.5	8.6	-1.6	4.1
O=S(=O)(c1ccc(Br)cc1Cl)N1CCN(CCO)CC1	4.5	-2.0	3.3	6.1	-1.2	4.5
CCOC(=O)/C=c1/s/c(=C/c2ccc3cc(OC)ccc3c2)c(=O)n1CC(=O)NCc1ccc2c(c1)OCO2	5.1	4.6	nt	-9.3	-8.3	-4.1
CCCCC[C@@H]1C=C(C(=O)O)[C@H](c2ccc(F)cc2)N1S(=O)(=O)c1ccc(C)cc1	25.4*	6.3	-1.3	14.6	-5.0	2.1
Cc1cc(-c2nc3cccnc3s2)ccc1NS(=O)(=O)c1cccs1	7.9	1.7	32.7*	5.3	-0.1	-5.4

Assay outcomes: PubChem BioAssay, The Scripps Research Institute Molecular Screening Center
